According to PMC8222333, “AsCas12a ultra nuclease facilitates the rapid generation of therapeutic cell medicines”:

B1: CTTA (dsDNA)
DNA 1: GCTATCTAGTGCTCAGTACGCACTGCTTAAGGAAACTTCTGGCAGGACCAGGTCATGAGATCGGAAGAGCACACGTCTGAACTCCAGTCA
DNA 2: TGACTGGAGTTCAGACGTGTGCTCTTCCGATCTCATGACCTGGTCCTGCCAGAAGTTTCCTTAAGCAGTGCGTACTGAGCACTAGATAGC
RNA: AAUUUCUACUCUUGUAGAUAGGAAACUUCUGGCAGGACC
B2: TATA (dsDNA)
DNA 1: GCTATCTAGTGCTCAGTACGCACTGTATAAGGAAACTTCTGGCAGGACCAGGTCATGAGATCGGAAGAGCACACGTCTGAACTCCAGTCA
DNA 2: TGACTGGAGTTCAGACGTGTGCTCTTCCGATCTCATGACCTGGTCCTGCCAGAAGTTTCCTTATACAGTGCGTACTGAGCACTAGATAGC
RNA: AAUUUCUACUCUUGUAGAUAGGAAACUUCUGGCAGGACC
B3: CTTC (dsDNA)
DNA 1: GCTATCTAGTGCTCAGTACGCACTGCTTCAGGAAACTTCTGGCAGGACCAGGTCATGAGATCGGAAGAGCACACGTCTGAACTCCAGTCA
DNA 2: TGACTGGAGTTCAGACGTGTGCTCTTCCGATCTCATGACCTGGTCCTGCCAGAAGTTTCCTGAAGCAGTGCGTACTGAGCACTAGATAGC
RNA: AAUUUCUACUCUUGUAGAUAGGAAACUUCUGGCAGGACC
B4: TCTA (dsDNA)
DNA 1: GCTATCTAGTGCTCAGTACGCACTGTCTAAGGAAACTTCTGGCAGGACCAGGTCATGAGATCGGAAGAGCACACGTCTGAACTCCAGTCA
DNA 2: TGACTGGAGTTCAGACGTGTGCTCTTCCGATCTCATGACCTGGTCCTGCCAGAAGTTTCCTTAGACAGTGCGTACTGAGCACTAGATAGC
RNA: AAUUUCUACUCUUGUAGAUAGGAAACUUCUGGCAGGACC
B5: CTTT (dsDNA)
DNA 1: GCTATCTAGTGCTCAGTACGCACTGCTTTAGGAAACTTCTGGCAGGACCAGGTCATGAGATCGGAAGAGCACACGTCTGAACTCCAGTCA
DNA 2: TGACTGGAGTTCAGACGTGTGCTCTTCCGATCTCATGACCTGGTCCTGCCAGAAGTTTCCTAAAGCAGTGCGTACTGAGCACTAGATAGC
RNA: AAUUUCUACUCUUGUAGAUAGGAAACUUCUGGCAGGACC
B6: GTTC (dsDNA)
DNA 1: GCTATCTAGTGCTCAGTACGCACTGGTTCAGGAAACTTCTGGCAGGACCAGGTCATGAGATCGGAAGAGCACACGTCTGAACTCCAGTCA
DNA 2: TGACTGGAGTTCAGACGTGTGCTCTTCCGATCTCATGACCTGGTCCTGCCAGAAGTTTCCTGAACCAGTGCGTACTGAGCACTAGATAGC
RNA: AAUUUCUACUCUUGUAGAUAGGAAACUUCUGGCAGGACC
B7: GTTG (dsDNA)
DNA 1: GCTATCTAGTGCTCAGTACGCACTGGTTGAGGAAACTTCTGGCAGGACCAGGTCATGAGATCGGAAGAGCACACGTCTGAACTCCAGTCA
DNA 2: TGACTGGAGTTCAGACGTGTGCTCTTCCGATCTCATGACCTGGTCCTGCCAGAAGTTTCCTCAACCAGTGCGTACTGAGCACTAGATAGC
RNA: AAUUUCUACUCUUGUAGAUAGGAAACUUCUGGCAGGACC
B8: CTTG (dsDNA)
DNA 1: GCTATCTAGTGCTCAGTACGCACTGCTTGAGGAAACTTCTGGCAGGACCAGGTCATGAGATCGGAAGAGCACACGTCTGAACTCCAGTCA
DNA 2: TGACTGGAGTTCAGACGTGTGCTCTTCCGATCTCATGACCTGGTCCTGCCAGAAGTTTCCTCAAGCAGTGCGTACTGAGCACTAGATAGC
RNA: AAUUUCUACUCUUGUAGAUAGGAAACUUCUGGCAGGACC
B9: TATC (dsDNA)
DNA 1: GCTATCTAGTGCTCAGTACGCACTGTATCAGGAAACTTCTGGCAGGACCAGGTCATGAGATCGGAAGAGCACACGTCTGAACTCCAGTCA
DNA 2: TGACTGGAGTTCAGACGTGTGCTCTTCCGATCTCATGACCTGGTCCTGCCAGAAGTTTCCTGATACAGTGCGTACTGAGCACTAGATAGC
RNA: AAUUUCUACUCUUGUAGAUAGGAAACUUCUGGCAGGACC
B10: GTTT (dsDNA)
DNA 1: GCTATCTAGTGCTCAGTACGCACTGGTTTAGGAAACTTCTGGCAGGACCAGGTCATGAGATCGGAAGAGCACACGTCTGAACTCCAGTCA
DNA 2: TGACTGGAGTTCAGACGTGTGCTCTTCCGATCTCATGACCTGGTCCTGCCAGAAGTTTCCTAAACCAGTGCGTACTGAGCACTAGATAGC
RNA: AAUUUCUACUCUUGUAGAUAGGAAACUUCUGGCAGGACC
B11: TATG (dsDNA)
DNA 1: GCTATCTAGTGCTCAGTACGCACTGTATGAGGAAACTTCTGGCAGGACCAGGTCATGAGATCGGAAGAGCACACGTCTGAACTCCAGTCA
DNA 2: TGACTGGAGTTCAGACGTGTGCTCTTCCGATCTCATGACCTGGTCCTGCCAGAAGTTTCCTCATACAGTGCGTACTGAGCACTAGATAGC
RNA: AAUUUCUACUCUUGUAGAUAGGAAACUUCUGGCAGGACC
B12: TCCC (dsDNA)
DNA 1: GCTATCTAGTGCTCAGTACGCACTGTCCCAGGAAACTTCTGGCAGGACCAGGTCATGAGATCGGAAGAGCACACGTCTGAACTCCAGTCA
DNA 2: TGACTGGAGTTCAGACGTGTGCTCTTCCGATCTCATGACCTGGTCCTGCCAGAAGTTTCCTGGGACAGTGCGTACTGAGCACTAGATAGC
RNA: AAUUUCUACUCUUGUAGAUAGGAAACUUCUGGCAGGACC
B13: GTTA (dsDNA)
DNA 1: GCTATCTAGTGCTCAGTACGCACTGGTTAAGGAAACTTCTGGCAGGACCAGGTCATGAGATCGGAAGAGCACACGTCTGAACTCCAGTCA
DNA 2: TGACTGGAGTTCAGACGTGTGCTCTTCCGATCTCATGACCTGGTCCTGCCAGAAGTTTCCTTAACCAGTGCGTACTGAGCACTAGATAGC
RNA: AAUUUCUACUCUUGUAGAUAGGAAACUUCUGGCAGGACC

Each binder was assayed against dAsCas12a WT (Acidaminococcus sp., UniProt U2UMQ6 1-1307, D908A;E993A;D1235A) (assay: Spec-seq (native PAGE EMSA with sequencing of bound and unbound); 25 mM Tris-HCl pH 7.4, 150 mM KCl, 5 mM MgCl2, 10% glycerol, 1 mM DTT, 40 ng/uL salmon sperm DNA; 400 nM Cas12a, 480 nM crRNA, 50 nM library, 37 C 1 h; native P; high values mean tight binding). Conditions: not given.

Binder	binding signal
B1	-6.66 lnKA
B2	-8 lnKA
B3	-6.68 lnKA
B4	-6.18 lnKA
B5	-8.63 lnKA
B6	-7.08 lnKA
B7	-7.73 lnKA
B8	-7.38 lnKA
B9	-8.56 lnKA
B10	-8.41 lnKA
B11	-9 lnKA
B12	-8.69 lnKA
B13	-6.86 lnKA

These binders were tested against dAsCas12a Ultra (Acidaminococcus sp., UniProt U2UMQ6 1-1307, M537R;F870L;D908A;E993A;D1235A) (assay: Spec-seq (native PAGE EMSA with sequencing of bound and unbound); 25 mM Tris-HCl pH 7.4, 150 mM KCl, 5 mM MgCl2, 10% glycerol, 1 mM DTT, 40 ng/uL salmon sperm DNA; 400 nM Cas12a, 480 nM crRNA, 50 nM library, 37 C 1 h; native PAGE at room temperature; high values mean tight binding). Conditions: protein: recombinant.

Binder	binding signal
B1	-4.22 lnKA
B2	-7.14 lnKA
B3	-4.32 lnKA
B4	-3.71 lnKA
B5	-7.25 lnKA
B6	-4.74 lnKA
B7	-5.6 lnKA
B8	-5.08 lnKA
B9	-7.72 lnKA
B10	-7.18 lnKA
B11	-8.06 lnKA
B12	-6.14 lnKA
B13	-4.67 lnKA

What follows are binders tested against dAsCas12a E174R (Acidaminococcus sp., UniProt U2UMQ6 1-1307, E174R;D908A;E993A;D1235A) in the same assay as above. Conditions: protein: recombinant.

Binder	binding signal
B1	-2.38 lnKA
B2	-4.71 lnKA
B3	-3.79 lnKA
B4	-2.54 lnKA
B5	-6.84 lnKA
B6	-4.51 lnKA
B7	-5.33 lnKA
B8	-4.65 lnKA
B9	-6.33 lnKA
B10	-6.98 lnKA
B11	-6.65 lnKA
B12	-6.06 lnKA
B13	-3 lnKA

The binders below were run against dAsCas12a S542R (Acidaminococcus sp., UniProt U2UMQ6 1-1307, S542R;D908A;E993A;D1235A) in the same assay as above. Conditions: protein: recombinant.

Binder	binding signal
B1	-4.07 lnKA
B2	-6.54 lnKA
B3	-4.75 lnKA
B4	-4.59 lnKA
B5	-7.35 lnKA
B6	-4.83 lnKA
B7	-5.32 lnKA
B8	-5.07 lnKA
B9	-7.21 lnKA
B10	-7.04 lnKA
B11	-7.42 lnKA
B12	-1.93 lnKA
B13	-4.46 lnKA

These binders were tested against dAsCas12a K548R (Acidaminococcus sp., UniProt U2UMQ6 1-1307, K548R;D908A;E993A;D1235A) in the same assay as above. Conditions: protein: recombinant.

Binder	binding signal
B1	-5.75 lnKA
B2	-6.91 lnKA
B3	-5.73 lnKA
B4	-8.57 lnKA
B5	-8.41 lnKA
B6	-5.84 lnKA
B7	-6.8 lnKA
B8	-6.66 lnKA
B9	-6.57 lnKA
B10	-8.38 lnKA
B11	-7.66 lnKA
B13	-6 lnKA

Each binder was assayed against d-enCas12a (Acidaminococcus sp., UniProt U2UMQ6 1-1307, E174R;S542R;K548R;D908A;E993A;D1235A) in the same assay as above. Conditions: protein: recombinant.

Binder	binding signal
B1	-0.581 lnKA
B2	-0.769 lnKA
B3	-0.728 lnKA
B4	-3.31 lnKA
B5	-2.97 lnKA
B6	-0.632 lnKA
B7	-1.41 lnKA
B8	-1.7 lnKA
B9	-0.993 lnKA
B10	-2.65 lnKA
B11	-1.93 lnKA
B12	-0.958 lnKA
B13	-0.547 lnKA

The binders below were run against d-enCas12a-Ultra (Acidaminococcus sp., UniProt U2UMQ6 1-1307, E174R;S542R;K548R;M537R;F870L;D908A;E993A;D1235A) in the same assay as above. Conditions: protein: recombinant.

Binder	binding signal
B1	-0.177 lnKA
B2	-0.324 lnKA
B3	-0.217 lnKA
B4	-0.837 lnKA
B5	-0.647 lnKA
B6	-0.198 lnKA
B7	-0.361 lnKA
B8	-0.41 lnKA
B9	-0.399 lnKA
B10	-0.552 lnKA
B11	-0.687 lnKA
B12	-0.245 lnKA
B13	-0.184 lnKA
